In PubChem BioAssay AID2013 (Sanford-Burnham Center for Chemical Genomics, 2009):
Among all 290,000 compounds or so, about 370 (0.13%) were called active. Shown is part of a subset that was picked to be rich in actives. Entries with a potency or affinity are not part of this list. A number with no mark means an inactive call.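 The calls were made as follows: active = spots per cell inhibited over 60%, with over 100 cells counted and total cytoplasm intensity under 500,000; inconclusive = wells with under 100 cells, flagged as likely toxic; inactive = the rest.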

The compounds below were run against G-protein coupled receptor 55 (Homo sapiens) (UniProt Q9Y2T6) (assay: GPR55 antagonists blocking LPI-driven arrestin recruitment, primary screen, imaging, U2OS, beta-arrestin-GFP, LPI agonist (AID 2013;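 also: U2OS cells stably carrying GPR55 and arrestin-GFP stimulated by 5 µM LPI near EC80; imaged beta-arrestin-GFP aggregate spots per cell after agonist stimulation; plate controls were LPI-stimulated DMSO wells for no effect and DMSO wells without LPI for full effect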)). Settings: U2OS GPR55 beta-arrestin-GFP translocation imaging, LPI antagonism; at 10 µM; active compounds read high.
Chain of G-protein coupled receptor 55 (Homo sapiens) (Q9Y2T6 whole entry, looked up): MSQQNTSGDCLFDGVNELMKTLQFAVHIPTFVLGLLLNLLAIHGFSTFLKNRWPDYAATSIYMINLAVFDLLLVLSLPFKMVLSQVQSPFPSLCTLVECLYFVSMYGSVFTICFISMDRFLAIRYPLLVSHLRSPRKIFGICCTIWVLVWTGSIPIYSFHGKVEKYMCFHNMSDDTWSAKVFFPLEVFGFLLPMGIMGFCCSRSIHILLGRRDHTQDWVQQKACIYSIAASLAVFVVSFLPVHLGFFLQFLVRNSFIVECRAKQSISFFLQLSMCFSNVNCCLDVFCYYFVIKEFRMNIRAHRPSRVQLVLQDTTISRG

Row | Compound | inhibition
1 | CCCn1c(SCc2nc3sc(C)c(C)c3c(=O)[nH]2)nc2ccccc2c1=O | 8.6%
2 | CCN1C(=O)C(O)(CC(=O)c2ccccn2)c2ccccc21 (stereo not drawn) | 12%
3 | CC(c1ccccc1C(O)c1ccccc1)N(C)C (stereo not drawn) | 28.9%
4 | CN(c1ccccc1)c1ccc(/C=c2\s/c(=C(/C#N)C(=O)C(C)(C)C)n(Cc3ccco3)c2=O)cc1 | 74% (active)
5 | COc1cccc(NC(=O)C(=O)N/N=C/c2ccc3c(c2)OCO3)c1 | 14.8%
6 | Nn1c(COc2cccc(Cl)c2)nc2ccccc2c1=O | -10.2%
7 | O=C(O)c1cccc(COc2ccccc2Cl)c1 | 4.2%
8 | Cc1ccc(Cc2cnc(N3C(=N)SC(C)C3=O)s2)cc1 (stereo not drawn) | 16.2%
9 | CCOC(=O)C1=C(C)NC(C)=C(C(=O)OC)C1c1cccc([N+](=O)[O-])c1 (stereo not drawn) | 14.8%
10 | COc1ccc[nH]c1=O | 0.4%
11 | ONC(=Nc1ccccc1)c1ccc(Cl)cc1 | 19.2%
12 | CC(NC(=O)Cn1nc(C(=O)O)c2ccccc2c1=O)C12CC3CC(CC(C3)C1)C2 (stereo not drawn) | -2.7%
13 | COc1ccc(C)cc1Nc1n[n+](-c2ccccc2)c(-c2ccc(C(=O)O)cc2)s1 | 4.6%
14 | CNC(=S)N(CCc1c(C)[nH]c2ccc(C)cc12)Cc1cccs1 | -0.9%
15 | C[C@H](NC(=O)c1nc[nH]c1C(=O)NCc1ccc(CNC(=O)OC(C)(C)C)cc1)C(=O)OC(C)(C)C | 18.1%
16 | O=C1NN(c2ccccc2)C(=O)/C1=C\c1ccccc1OCC(=O)N1CCOCC1 | 4.6%
17 | CCCOC(=O)c1ccc(Oc2c(-c3ccc(O)cc3O)n[nH]c2C)cc1 | 36.9%
18 | CCOC(=O)c1nc(Nc2ccc(C)cc2)c2ccccc2n1 | 11.6%
19 | COc1ccc(N(CC(=O)Nc2cc(C)ccc2C)S(=O)(=O)c2c(C)nn(C)c2C)cc1 | 10%
20 | CC(NC(=O)Cn1nnc(-c2ccncc2)n1)c1ccccc1 (stereo not drawn) | -4.9%
21 | COC(=O)c1cccc(NC(=O)CSc2nc3cccnc3n2C)c1 | 16.9%
22 | CCN(CC1COc2ccccc2O1)C(=S)Nc1ccc(F)cc1 (stereo not drawn) | 8.3%
23 | CCCNC(=O)C(Sc1ccccc1)c1ccccc1 (stereo not drawn) | 8.1%
24 | CCOC(=O)c1c(NC(=O)C2=C(C)NC(=S)NC2c2ccc(F)cc2F)sc(C)c1C (stereo not drawn) | 10%

Row | Compound | inhibition
25 | CSc1ccc(CN(C)C(=O)c2cc(=O)c3ccccc3o2)cc1 | -0.8%
26 | CC(C(=O)Nc1ccccc1Oc1ccccc1)c1ccccc1 (stereo not drawn) | 83.2% (active)
27 | Cc1ccc(-c2nc(-c3nccc4ccccc34)oc2-c2ccccc2)cc1 | 25%
28 | CNc1nc(NCc2ccccc2)c2ccccc2n1 | 5.4%
29 | O=C(NC12CC3CC(CC(C3)C1)C2)c1ccc([N+](=O)[O-])o1 | 1.3%
30 | COc1cc(Br)c(-c2sc(Nc3ccccc3)n[n+]2-c2ccccc2)cc1OC | 40.4%
31 | CN(C)CCN(Cc1ccccc1)c1nccc(N(C)C)c1C#N | 7.4%
32 | O=C(NC12CC3CC(CC(C3)C1)C2)c1ccc(-c2cccc(Cl)c2)o1 | 2.9%
33 | O=C(COc1cccc2cccnc12)N/N=C1\SCC(=O)N1CCc1ccccc1 | 14.1%
34 | CC(Nc1c([N+](=O)[O-])c(=O)oc2ccccc12)c1ccccc1 (stereo not drawn) | 10.5%
35 | COCCCNC(=O)c1ccc2c3c(onc13)-c1ccccc1C2=O | 84.1% (active)
36 | COc1ccc(/C=C(\C#N)C(=O)NC(C)c2ccccc2)cc1O (stereo not drawn) | 4.5%
37 | N=C1SCC(=O)N1c1ncc(Cc2cccc(Cl)c2)s1 | 98.9% (active)
38 | Cc1c(C(=O)NCCN2CCCC(O)C2)oc2c(F)cccc12 (stereo not drawn) | 26.6%
39 | CC(C)NC(=S)NN(c1ccccc1)c1ccccc1 | 11.8%
40 | COC(=O)C1=C(C)N(Cc2ccc(OC)cc2)C(=O)/C1=C\c1ccco1 | 0.4%
41 | O=C(O)CN1C(=O)/C(=C/c2ccc(SCc3ccccc3)o2)SC1=S | 4.7%
42 | Cc1ccc(S(C)(=O)=NS(=O)(=O)c2cccc3nsnc23)cc1 (stereo not drawn) | 5%
43 | COc1ccccc1N1CCN(C(=O)c2cc3c(s2)CCCCC3)CC1 | 6.6%
44 | C#CCN1C(=O)S/C(=C\c2ccc(-c3ccc(Cl)c(C(=O)O)c3)o2)C1=O | -15.9%
45 | COc1cc(C(=O)NCc2nnc(SCC(=O)Nc3nc4ccccc4s3)o2)cc(OC)c1OC | -13.1%
46 | CCCCn1c(=O)[nH]c(=O)c2c1nc(CN1C(=O)c3ccccc3S1(=O)=O)n2CCC | 8.3%
47 | Cc1ccc(C(=O)C(C)OC(=O)c2ccccc2[N+](=O)[O-])cc1 (stereo not drawn) | 9.5%
48 | COc1cc(-c2nn3c(-c4ccccc4)nnc3s2)cc(OC)c1OC | -5.2%

Row | Compound | inhibition
49 | COc1ccc(OCc2nnc(SCC(=O)Nc3ccccc3F)o2)cc1 | -6.5%
50 | CCCCC(O)(CCCC)C(=O)NN(C(=O)c1cccnc1Cl)c1ccccc1 | 6.1%
51 | O=C(CCC(=O)n1ncc2ccccc21)NCc1ccc(F)cc1 | -2.2%
52 | COc1ccc(/C=C(\C#N)C(=O)OCC(=O)Nc2ccc(-c3nc4ccc(C)cc4s3)cc2)cc1 | -6.4%
53 | CN(C)S(=O)(=O)N1CCN(C(=O)c2cccc(Br)c2)CC1 | 1.7%
54 | Cc1nc2ccccc2nc1OCc1cccc([N+](=O)[O-])c1 | 6.2%
55 | CCCC(=O)Nc1nc(C)c(C(C)=O)s1 | -16%
56 | CCN(CC)c1ccc(NC(=O)Cn2c(C(C)NC(=O)c3ccc(C)cc3)nc3ccccc32)cc1 (stereo not drawn) | 1.1%
57 | CCn1cnc2c1c(=O)n(Cc1ccc(C(=O)OC)cc1)c(=O)n2Cc1ccccc1 | 6%
58 | Cc1cccc(OCC(=O)N2CCOCC2)c1 | 15.3%
59 | Cc1ccc(NC2=NCC(Cc3ccc(Br)cc3)S2)cc1 (stereo not drawn) | 49%
60 | COc1ccccc1NC(=O)COc1ccc2c(c1)OCO2 | 19%
61 | Cc1cccc(C)c1NC(=O)C(Cl)C(=O)c1ccccc1 (stereo not drawn) | 2.5%
62 | COc1cccc(/C=N/NC(=O)c2cc(C34CC5CC(CC(C5)C3)C4)[nH]n2)c1 | 14.9%
63 | CC(C)(C)OC(=O)NCc1ccc(CNC(=O)c2[nH]cnc2C(=O)N[C@@H](Cc2ccccc2)C(=O)OCc2ccccc2)cc1 | 35.5%
64 | CCOC(=O)c1cc2c(=O)n3cccc(C)c3nc2n(C)c1=N | 4.1%
65 | Cc1ccc(S(=O)(=O)N2CCCCC2)cc1NC(=O)COC(=O)C1CC2C=CC1C2 (stereo not drawn) | -2.7%
66 | N=c1c2c(-c3ccccc3)c(-c3ccccc3)n(Cc3ccco3)c2ncn1Cc1ccco1 | 29.6%
67 | N#Cc1c(N)nc2c(c1-c1ccccc1)CCC2 | -2.3%
68 | CCOC(=O)C1=C(C)NC(C)=C(C(=O)OCC)C1c1ccc(C)o1 | 10.1%
69 | COc1ccc(-c2nn(-c3ccccc3)cc2/C=C2/SC(=S)N(Cc3ccco3)C2=O)c(C)c1 | 13.6%
70 | O=C1/C(=C/c2cccnc2)SC(=S)N1C1CCS(=O)(=O)C1 (stereo not drawn) | 3.6%
71 | NC(=O)C1CCN(C(=O)C2CC(=O)N(c3ccc(F)cc3)C2)CC1 (stereo not drawn) | -0.2%
72 | Cc1ccc(-n2ncc3c2CC(C)(C)CC3NC(=O)C2CCOCC2)cc1 (stereo not drawn) | 9.6%

Row | Compound | inhibition
73 | Cc1cc(CSc2ccccc2)ccc1NC(=O)COc1ccccc1C | 5.6%
74 | C=CC(=O)NCCCc1cc(C(C)(C)C)c(O)c(C(C)(C)C)c1 | 8.3%
75 | O=C(CCCn1c(=O)[nH]c2ccccc2c1=O)N1CCN(c2ccccn2)CC1 | 3.9%
76 | Cc1ccc(C(C)C)c(OCC(=O)Nc2cccc(S(=O)(=O)NC3=NCCCCC3)c2)c1 | -2.2%
77 | c1cc2c3c(cccc3c1)C(N1CCCCC1)=N2 | 3.4%
78 | COc1c(F)c(F)c(C(=O)Nc2ccc(NC(=O)c3ccco3)cc2)c(F)c1F | 9.4%
79 | COc1cc(OC)c(-c2sc(Nc3ccccc3)n[n+]2-c2ccc(F)cc2)cc1OC | -3%
80 | Cc1nc([N+](=O)[O-])cn1CC(=O)Nc1ccc(F)c(Cl)c1 | 1.9%
81 | COc1ccc(/C(C)=N\Nc2nc(-c3ccccc3)cc(=O)[nH]2)cc1 | 12.1%
82 | OCCNc1cnc2ccccc2n1 | 12.6%
83 | OC(COc1cccc2ccccc12)CN1CCCC1 (stereo not drawn) | -4.7%
84 | CN(C)CC(C)(C)CNS(=O)(=O)c1ccc(Cl)s1 | 2.9%
85 | O=C(O)c1cc(NS(=O)(=O)c2ccc(N3CCCCC3)c([N+](=O)[O-])c2)cc(C(=O)O)c1 | 5%
86 | Cc1ccc(/C=N/Nc2nc(C)cc(C)n2)cc1 | 0.6%
87 | COc1ccc(C(=S)N2CCOCC2)cc1OC(=O)c1ccc([N+](=O)[O-])cc1[N+](=O)[O-] | 6.8%
88 | Cc1nn(C(C)(C)C)c(OC(=O)c2ccc(Br)o2)c1Sc1ccccc1 | -4.1%
89 | CCn1nc([N+](=O)[O-])c2c(-c3nc4ccccc4o3)c(N)n(CCCOC)c2c1=O | 98.4% (active)
90 | COc1ccc(-c2nn(-c3ccccc3)cc2/C=C2/SC(=S)N(CCC(=O)O)C2=O)cc1 | 2.4%
91 | CC(=O)C1=C(C)NC(SCC(=O)c2ccc(C)cc2)=C(C#N)C1c1ccco1 (stereo not drawn) | 82.9% (active)
92 | CC(=O)Nc1ccc(C(=O)OCC(=O)Nc2ccccc2Sc2ccccc2)cc1 | 16.2%
93 | CC(C)(C)c1ccc(S(=O)(=O)Nc2ccc(Cc3ccncc3)cc2)cc1 | 80.2% (active)
